Tau ThT inhib = inhibitors of human tau fibril formation, thioflavin T binding. 2.1% of 270,000 active. P10636. Potency, µM (doses to about 57.4 µM), for the others: top-dose activity, negative = inhibition, usual class: inhibitors. recombinant tau K18 P301L, heparin-induced fibrillization, ThT fluorescence; also: potency is read from the fitted curve at half-maximal effect; % is scaled to controls: 0 for no effect and ±100 for the full control effect; nearly all actives have a fitted effect of over 55% in size
Target sequence (P10636 561-689 P618L limits assumed): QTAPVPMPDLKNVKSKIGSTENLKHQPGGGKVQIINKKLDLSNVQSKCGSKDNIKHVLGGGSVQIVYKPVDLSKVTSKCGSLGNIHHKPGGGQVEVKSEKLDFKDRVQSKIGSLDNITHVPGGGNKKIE
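Fibril formation assay: tau K18 P301L at 15 uM with trace Alexa 594 label, heparin inducer 20 uM, pH 7 sodium acetate buffer, 37 C for 6 hr; endpoint ThT signal.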
Tau fibril FP = inhibitors of human tau fibril formation; P10636; K18 P301L tau heparin fibrillization, Alexa594 FP, 6 h; Potency, µM (doses to about 57.7 µM), for the others: top-dose activity, negative = inhibition, actives largely listed as inhibitors; 0.39% of 280,000 active; also: potency is read from the fitted curve at half-maximal effect; % is scaled to controls: 0 for no effect and ±100 for the full control effect; nearly all actives have a fitted effect of over 55% in size
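FP of Alexa 594-tau after heparin (20 uM) induction. Substrate: human K18 P301L, 15 uM unlabeled, 0.24 uM labeled. Buffer 100 mM sodium acetate pH 7. 6 hr, 37 C.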
LMNA splice mod = LMNA splicing modulation. 0.01% of 200,000 active. HeLa LMNA splicing GFP/RFP minigene ratio, 48 h. AID 1487. Potency, µM (doses to about 46.1 µM), for inactives: at the top dose ratio change, negative = inhibition, hits mostly inhibitors; active = well fitted inhibition curve with a large enough effect in the signal ratio, with a control signal flat, not every such curve was filed as active; inconclusive = small, poorly fitted or top-dose-only effect, or effect the other way, or a change in a side signal; the % refers to the signal ratio; also: potency is read from the fitted curve at half-maximal effect; % is scaled to controls: 0 for no effect and ±100 for the full control effect
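Read-out is the ratio of GFP to DsRed2 object intensity, acquired by 488 nm laser-scanning cytometry on HeLa lamin A-EGFP minigene reporter cells. Compound incubation 48 hrs at 37 °C in Opti-MEM with 2% FBS; DMSO 0.5% final.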
KDM4E inh = JMJD2E (human) inhibition | B2RXH2 | JMJD2E catalytic domain, FDH-coupled NADH fluorescence (FDH is formaldehyde dehydrogenase) | Potency, µM (titrated, usually from 57.1 µM), inactives show top-dose activity change, negative = inhibition, actives largely listed as inhibitors | 1.6% of 230,000 active; active = well fitted inhibition curve with a large enough effect, not every such curve was filed as active; inconclusive = small, poorly fitted or top-dose-only effect, or another doubt; inactive = no such curve, though single readings can be large or run the other way;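 also: potency is read from the fitted curve at half-maximal effect; 0% = wells with enzyme and -100% = buffer wells without enzyme; nearly all actives have a fitted effect of over 50% in size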
Target sequence (B2RXH2 1-337 limits assumed): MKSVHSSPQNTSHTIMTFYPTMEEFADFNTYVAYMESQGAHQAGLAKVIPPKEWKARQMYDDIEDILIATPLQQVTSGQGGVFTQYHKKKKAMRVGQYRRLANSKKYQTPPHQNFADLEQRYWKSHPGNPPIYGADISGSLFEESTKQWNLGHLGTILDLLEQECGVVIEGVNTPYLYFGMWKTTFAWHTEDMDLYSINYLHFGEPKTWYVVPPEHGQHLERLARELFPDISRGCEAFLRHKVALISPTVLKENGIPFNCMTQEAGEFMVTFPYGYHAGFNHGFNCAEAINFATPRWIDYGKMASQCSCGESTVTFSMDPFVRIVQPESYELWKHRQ
Tau fluor counter = counter-screen for tau fibril formation inhibitors; tau K18 P301L Alexa594 fluorescence, heparin fibrillization; Potency, µM (series often up to 57.7 µM), inactives show top-dose activity change, negative = decrease; 0.93% of 280,000 active; AID 1463; also: potency is read from the fitted curve at half-maximal effect; % is scaled to controls: 0 for no effect and ±100 for the full control effect; nearly all actives have a fitted effect of over 55% in size
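Human tau K18 P301L (15 uM unlabeled, 0.24 uM Alexa 594-labeled) in 100 mM sodium acetate pH 7 with 20 uM heparin, 6 hr at 37 C. ThT 30 uM added, 1 hr ambient; Alexa 594 FP and total fluorescence read at 555/632 nm.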
CBFb RUNX1 block = CBF-beta/RUNX1 interaction disruption; 230,000 tested, under 10 active; Potency, µM (highest dose often 59.8 µM), for the others: at the highest dose activity, negative = inhibition, most hits filed as inhibitors; AlphaScreen CBFb-His/RUNX1-biotin binding, biochemical; AID 1477; also: % of control where 0% means no effect
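Proteins preincubated together for 20 min at RT before compound addition; 15 min later, nickel and streptavidin beads were added and left 90 min prior to AlphaScreen measurement.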
* = called active by the depositor; ? = inconclusive; . = not tested or not shown; [ ] = another dose, or the depositor's remark. Only some compounds are listed: those with a hit (about 3.2% of all), similar ones and a draw of the others. Unless noted, calls follow the shape of the dose curve; as a rule, active = well fitted curve in the direction sought with a large enough effect; inconclusive = small, poorly fitted or top-dose-only effect, or another doubt; inactive = no such curve, though single readings can be large; an effect the other way counts as inactive or inconclusive.

SMILES	Tau ThT inhib	Tau fibril FP	LMNA splice mod	KDM4E inh	Tau fluor counter	CBFb RUNX1 block
Cc1c2ccccc2nc2c(F)c(NCCO)c(F)c(F)c12	12.6µM*	?	-10.0%	-3.3%	?	-0.3%
CCCC(=O)NC(c1ccc(OC)c(OC)c1)c1cc(Cl)c2cccnc2c1O (centres undefined)	-0.4%	5.1%	?	17.8µM*	-2.4%	0.0%
O=C(O)/C=C/c1ccc(/C=C/C(=O)O)cc1	.	.	.	.	.	13.6%[21.7 µM]
CSC(N)=NCCC[C@H](N)C(=O)O	-3.2%	-0.5%	-17.6%	-2.0%	1.3%	12.4%
COc1ccc(NC2=Nc3cccc4cccc2c34)cc1	12.6µM*	?	-5.1%	-3.8%	?	4.1%
CC1=NN(c2cccc(C(=O)O)c2)C(=O)/C1=C\C=C\c1ccco1	14.1µM*	?	-4.0%	9.1%	?	0.7%
CN1C(=O)/C(=C2\SC(N)=NC2=O)c2ccccc21	?	2.8%	20.3%	2.9%	-25.0%	0.0%
Oc1ccc(Br)cc1-c1nc2cnccn2c1NC1CCCC1	?	?	?	?	12.6µM*[quencher]	4.0%
COc1ccc(C2CC(=O)c3c(O)cc(O[C@H]4OC(COC5OC(C)C(O)C(O)[C@@H]5O)C(O)C(O)C4O)cc3O2)cc1O (some centres undefined)	-2.9%	0.6%	-8.1%	5.6%	2.1%	.
Cc1ccc(CCNC(=O)c2ccc3c(c2)N(Cc2ccccc2F)C(=O)c2ccccc2S3=O)cc1 (centres undefined)	0.4%	-5.2%	.	.	-21.7%	.
CC1=NN(c2ccccc2)C(=O)/C1=C/C=C/c1ccccc1	15.8µM*	?	?	-2.9%	?	-10.3%
CCN1C(=O)/C(=C/C=C2/Sc3ccc4ccccc4c3N2CCO)SC1=S	?	-7.9%	0.7%	3.0%	?	-7.9%
CC(C)C[C@H](NC(=O)CN(C)C(=O)[C@H](Cc1ccccc1)NC(=O)[C@H](Cc1ccccc1)NC(=O)[C@H](CCC(N)=O)NC(=O)[C@H](CCC(N)=O)NC(=O)[C@@H]1CCCN1C(=O)[C@H](CCCCN)NC(=O)[C@@H]1CCCN1C(=O)[C@@H](N)CCCN=C(N)N)C(=O)N[C@@H](CCS(C)(=O)=O)C(N)=O	.	.	.	.	.	13.0%
CCOc1ccc(N2Nc3n[nH]c(N)c3N2)cc1	12.6µM*	1.1%	0.2%	-2.5%	?	-14.6%
Cc1cc([N+](=O)[O-])nn1CCCC(=O)Nc1cc(Oc2ccccc2)cc([N+](=O)[O-])c1	-10.0%	11.3%	-5.8%	3.0%	10µM*[quencher]	-3.9%
Oc1ccc(C=Nc2ccc3ncccc3c2)c(O)c1	6.31µM*	?	?	4.47µM*	?	-23.3%
CCC1CN(C(=O)Nc2ccc(Br)cc2F)c2ccccc2S1 (centres undefined)	-7.8%	-5.0%	?	.	-11.4%	.
CC(C)C(=O)N(c1ccc2oc(=O)sc2c1)S(=O)(=O)c1cccs1	?	?	3.3%	-2.5%	-22.5%	-22.7%
COc1ccc2c(c1)CC(C(=O)NCCN1CCN(c3cccc(C)c3C)CC1)CO2 (centres undefined)	?	1.9%	-7.8%[46 µM]	.	-20.1%	.
COc1cc(Nc2nc(SCc3cccc(Cl)c3)nc3ccccc23)cc(OC)c1	?	7.94µM*	?	.	?	.
COc1ccc(-c2csc(NNC3=NCCCCC3)n2)cc1	25.1µM*	?	-19.3%[46 µM]	-12.0%	-21.7%	-2.2%
CCCCn1cc(S(=O)(=O)c2ccccc2)c(=O)c2cc(F)c(N3CCN(CCC)CC3)cc21	2.4%	2.5%	5.0%[46 µM]	.	2.7%	.
O=C(Nc1cccc(C(F)(F)F)c1)c1ccc2nc(-c3ccco3)c(-c3ccco3)nc2c1	14.1µM*	?	16.9%	14.1µM*	15.8µM*[quencher]	?
CN1c2ccccc2C(C)(C)C12C=Nc1c(ccc3ccccc13)O2 (centres undefined)	31.6µM*	?	-6.3%	25.1µM*	?	-27.4%
CCCN1C(=O)/C(=C\C=C2/C=CN(CC)c3ccccc32)SC1=S	-9.3%	16.0%	-20.0%	-6.1%	-6.9%	2.3%
COc1ccc2sc3ccccc3c(=O)c2c1	?	-0.4%	10.8%	?	-21.4%	?
